{
  "source": "the OligoGym collection",
  "data": [
    {"biological_target": "CYP4A22", "experiment": "pooled miR-30 sensor sort-seq; sequence = guide strand", "settings": "shRNA", "values": [
      {"sequence": "TTTCAACACAAGTCGTGCCATG", "sensor-assay potency score (higher = more potent)": -0.809},
      {"sequence": "TGAGCTCTCTTCCAATGCCTGG", "sensor-assay potency score (higher = more potent)": -1.4},
      {"sequence": "TTCATGGCAAATTGTTTCCCGA", "sensor-assay potency score (higher = more potent)": -0.959},
      {"sequence": "TTGGTCTGTGTGCTGATGGGCC", "sensor-assay potency score (higher = more potent)": -0.327},
      {"sequence": "AATAAGGACAGGCACTTGGGAA", "sensor-assay potency score (higher = more potent)": -1.26},
      {"sequence": "TAGCTCCTGGTCGTGTTGGAAC", "sensor-assay potency score (higher = more potent)": -1.63},
      {"sequence": "TAGGATCCATGGGATTTCGGGT", "sensor-assay potency score (higher = more potent)": -1.1},
      {"sequence": "TTGTAGCTCCTGGTCGTGTTGG", "sensor-assay potency score (higher = more potent)": -0.703},
      {"sequence": "TTGATCTTCTCCAGCTCCCCCT", "sensor-assay potency score (higher = more potent)": -0.672},
      {"sequence": "AAACATGAACGTGTCCACCTCA", "sensor-assay potency score (higher = more potent)": -0.12},
      {"sequence": "TTGGGTTGTGGTGAAGGCCATA", "sensor-assay potency score (higher = more potent)": -1},
      {"sequence": "TGGTCGTGTTGGAACTCCTGGA", "sensor-assay potency score (higher = more potent)": -0.8}
    ]},
    {"biological_target": "CYP4V2", "experiment": "pooled miR-30 sensor sort-seq; sequence = guide strand", "settings": "shRNA", "values": [
      {"sequence": "TTTTGACCTATACAGTTCCTGG", "sensor-assay potency score (higher = more potent)": -1.19},
      {"sequence": "TAACACATTCCAGATACCGAAG", "sensor-assay potency score (higher = more potent)": -1.38},
      {"sequence": "TTCTGGTTGGATTCTATCCAAA", "sensor-assay potency score (higher = more potent)": -1.62},
      {"sequence": "TTCTTCAGGTCTTCTACTGTAG", "sensor-assay potency score (higher = more potent)": -0.329},
      {"sequence": "TTAGAACTCTGTAACCTGCCAC", "sensor-assay potency score (higher = more potent)": 0.681},
      {"sequence": "TCATTCTATAAACTGCACGGAC", "sensor-assay potency score (higher = more potent)": -0.644},
      {"sequence": "TTCAACTTGATCCAGATGCCAT", "sensor-assay potency score (higher = more potent)": -0.613},
      {"sequence": "TTCTTCTCGAATATCTTCATGA", "sensor-assay potency score (higher = more potent)": -0.54},
      {"sequence": "TTCTAGACCAAGCTCTTCTCTT", "sensor-assay potency score (higher = more potent)": -0.575},
      {"sequence": "TCAACTGTCCTTCTAGACCAAG", "sensor-assay potency score (higher = more potent)": -1.36},
      {"sequence": "ATATCTTCATGACTTAGCCTGT", "sensor-assay potency score (higher = more potent)": -0.479}
    ]},
    {"biological_target": "CYSLTR1", "experiment": "pooled miR-30 sensor sort-seq; sequence = guide strand", "settings": "shRNA", "values": [
      {"sequence": "TTTAGTTTGATTGTCTTGTGGG", "sensor-assay potency score (higher = more potent)": 0.715},
      {"sequence": "TGACACATAATGCAAGACCAAA", "sensor-assay potency score (higher = more potent)": -1.62},
      {"sequence": "TAGAAATGGAGAACTGGTCAAA", "sensor-assay potency score (higher = more potent)": -0.616},
      {"sequence": "TAAATTAATCATGTATACTTGG", "sensor-assay potency score (higher = more potent)": -0.15},
      {"sequence": "TAGAGGTTGACATACAAAGCAT", "sensor-assay potency score (higher = more potent)": -0.639},
      {"sequence": "TTTGTGAACATAATAGACCACA", "sensor-assay potency score (higher = more potent)": -0.314},
      {"sequence": "ATACCTACACACACAAACCTGG", "sensor-assay potency score (higher = more potent)": -0.207},
      {"sequence": "TTAGTTTGATTGTCTTGTGGGG", "sensor-assay potency score (higher = more potent)": 0.0611},
      {"sequence": "TTGACATACAAAGCATAGGTGC", "sensor-assay potency score (higher = more potent)": -0.753},
      {"sequence": "TTTTAGTTTGATTGTCTTGTGG", "sensor-assay potency score (higher = more potent)": -0.438},
      {"sequence": "TTTCTGAATGTAGACAGCCTTT", "sensor-assay potency score (higher = more potent)": -1.15}
    ]},
    {"biological_target": "CYTH1", "experiment": "pooled miR-30 sensor sort-seq; sequence = guide strand", "settings": "shRNA", "values": [
      {"sequence": "TGCACTGACAATATCGCTGGGC", "sensor-assay potency score (higher = more potent)": 0.0607},
      {"sequence": "TTTCATTAGCTACTTCTGCTAT", "sensor-assay potency score (higher = more potent)": -0.232},
      {"sequence": "TATTGCACTGACAATATCGCTG", "sensor-assay potency score (higher = more potent)": -0.0444},
      {"sequence": "AACTTGGTCTTTATTGTCGGGG", "sensor-assay potency score (higher = more potent)": -0.623},
      {"sequence": "TTCTGCTATCTCATCCTTCAGC", "sensor-assay potency score (higher = more potent)": -0.329},
      {"sequence": "TTGTCAGTCAGAATGAACCAGC", "sensor-assay potency score (higher = more potent)": -0.752}
    ]}
  ]
}
